Assay results from PMC7862700, “An all-to-all approach to the identification of sequence-specific readers for epigenetic DNA modifications on cytosine”.

Key:
Assay in all cases: DAPPL (digital affinity profiling via proximity ligation, sequencing); 10 mM Tris-HCl pH 7.5, 50 mM NaCl, 1 mM DTT, 4% glycerol, room temperature, 30 min; GST-TFs on glutathione beads, 16-mer random dsDNA library, 0.1% formaldehyde crosslink after washing; high values mean tight binding
FLI1 = biological target: T1, FLI1 (Homo sapiens, UniProt Q01543 1-452); details: protein: recombinant; tags: N-terminal GST; dsDNA, one strand shown
T1 sequence: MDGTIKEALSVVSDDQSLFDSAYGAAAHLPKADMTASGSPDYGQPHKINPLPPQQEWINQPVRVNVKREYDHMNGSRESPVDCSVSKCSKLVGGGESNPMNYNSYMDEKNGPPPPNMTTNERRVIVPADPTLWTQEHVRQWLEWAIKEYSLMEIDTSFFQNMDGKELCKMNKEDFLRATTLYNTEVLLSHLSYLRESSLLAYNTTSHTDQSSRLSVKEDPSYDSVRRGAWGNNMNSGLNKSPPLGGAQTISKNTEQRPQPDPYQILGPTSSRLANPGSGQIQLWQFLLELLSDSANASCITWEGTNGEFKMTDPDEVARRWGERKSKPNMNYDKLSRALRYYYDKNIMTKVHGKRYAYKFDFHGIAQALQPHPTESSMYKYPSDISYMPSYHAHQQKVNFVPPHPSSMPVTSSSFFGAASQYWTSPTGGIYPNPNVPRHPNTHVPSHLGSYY
How it was run: (§1)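 Pools of DNA-barcoded human transcription factors, expressed in yeast as GST fusions on glutathione beads and combined with a tag-only sample, were incubated with 200 nmole of a 16-mer random double-stranded DNA library. Incubation took 30 min at room temperature in Tris/NaCl/DTT/glycerol buffer and was followed by washing, 0.1% formaldehyde crosslinking, proximity ligation (BsaI/T4 ligase, 1 h, 37 °C), PCR amplification and sequencing on an Illumina NextSeq500. Binding signal is the ratio of a hexamer's read frequency for a factor to its frequency for the tag-only sample.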

ELK1 = biological target: T2, ELK1 (Homo sapiens, UniProt P19419 1-428); details: protein: recombinant; tags: N-terminal GST; dsDNA, one strand shown
T2 sequence: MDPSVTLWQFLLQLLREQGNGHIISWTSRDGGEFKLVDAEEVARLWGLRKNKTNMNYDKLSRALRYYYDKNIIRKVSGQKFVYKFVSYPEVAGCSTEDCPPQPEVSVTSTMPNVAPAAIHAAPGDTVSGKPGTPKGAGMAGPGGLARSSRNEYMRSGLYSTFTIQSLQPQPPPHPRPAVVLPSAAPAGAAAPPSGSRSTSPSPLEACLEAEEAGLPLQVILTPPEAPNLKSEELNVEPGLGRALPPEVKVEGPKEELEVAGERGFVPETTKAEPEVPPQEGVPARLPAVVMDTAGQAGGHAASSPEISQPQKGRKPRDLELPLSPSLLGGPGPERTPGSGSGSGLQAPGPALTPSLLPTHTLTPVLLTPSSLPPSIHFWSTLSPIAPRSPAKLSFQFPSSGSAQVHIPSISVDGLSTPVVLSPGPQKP
How it was run: as §1

GABPA = biological target: T3, GABPA (Homo sapiens, UniProt Q06546 1-454); details: protein: recombinant; tags: N-terminal GST; dsDNA, one strand shown
T3 sequence: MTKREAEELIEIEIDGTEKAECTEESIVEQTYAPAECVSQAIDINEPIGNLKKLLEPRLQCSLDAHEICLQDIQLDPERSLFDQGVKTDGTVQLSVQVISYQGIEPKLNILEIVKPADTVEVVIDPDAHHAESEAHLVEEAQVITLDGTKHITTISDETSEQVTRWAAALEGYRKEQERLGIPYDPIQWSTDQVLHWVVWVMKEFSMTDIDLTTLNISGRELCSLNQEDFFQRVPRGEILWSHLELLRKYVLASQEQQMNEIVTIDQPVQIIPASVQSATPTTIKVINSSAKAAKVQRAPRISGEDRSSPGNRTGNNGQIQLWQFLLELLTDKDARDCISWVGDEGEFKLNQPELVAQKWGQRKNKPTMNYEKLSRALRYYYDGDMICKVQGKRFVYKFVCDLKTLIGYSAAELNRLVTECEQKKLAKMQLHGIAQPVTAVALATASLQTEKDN
How it was run: as §1

ERG = biological target: T4, ERG (Homo sapiens, UniProt P11308 1-479); details: protein: recombinant; tags: N-terminal GST; dsDNA, one strand shown
T4 sequence: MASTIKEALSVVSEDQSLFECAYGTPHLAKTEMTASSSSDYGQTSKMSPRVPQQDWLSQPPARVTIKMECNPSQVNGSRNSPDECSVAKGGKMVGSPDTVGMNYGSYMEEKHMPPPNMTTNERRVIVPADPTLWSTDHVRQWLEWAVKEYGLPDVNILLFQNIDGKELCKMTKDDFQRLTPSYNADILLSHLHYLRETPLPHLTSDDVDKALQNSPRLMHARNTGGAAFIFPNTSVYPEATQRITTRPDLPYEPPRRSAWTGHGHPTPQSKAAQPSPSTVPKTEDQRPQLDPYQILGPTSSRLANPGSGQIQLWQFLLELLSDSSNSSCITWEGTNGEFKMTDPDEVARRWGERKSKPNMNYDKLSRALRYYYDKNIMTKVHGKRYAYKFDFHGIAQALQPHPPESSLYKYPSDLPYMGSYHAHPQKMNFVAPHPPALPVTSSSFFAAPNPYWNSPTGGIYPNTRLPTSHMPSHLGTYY
How it was run: as §1

ELF1 = ELF1 (Homo sapiens, UniProt P32519 1-619); details: protein: recombinant; tags: N-terminal GST; dsDNA, one strand shown
How it was run: as §1

EHF = biological target: T5, EHF (Homo sapiens, UniProt Q9NZC4 1-300); details: protein: recombinant; tags: N-terminal GST; dsDNA, one strand shown
T5 sequence: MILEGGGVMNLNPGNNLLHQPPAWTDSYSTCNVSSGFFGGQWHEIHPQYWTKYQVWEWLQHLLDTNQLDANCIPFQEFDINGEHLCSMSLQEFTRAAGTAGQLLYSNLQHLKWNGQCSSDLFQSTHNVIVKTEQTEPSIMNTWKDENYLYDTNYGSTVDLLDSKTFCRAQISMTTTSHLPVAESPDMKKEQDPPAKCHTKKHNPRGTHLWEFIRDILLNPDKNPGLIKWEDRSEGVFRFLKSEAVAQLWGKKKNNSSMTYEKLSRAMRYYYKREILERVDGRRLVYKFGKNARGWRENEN
How it was run: as §1

SPI1 = SPI1 (Homo sapiens, UniProt P17947 1-270); details: protein: recombinant; tags: N-terminal GST; dsDNA, one strand shown
How it was run: as §1

SPIB = SPIB (Homo sapiens, UniProt Q01892 1-262); details: protein: recombinant; tags: N-terminal GST; dsDNA, one strand shown
How it was run: as §1

ELK3 = biological target: T6, ELK3 (Homo sapiens, UniProt P41970 1-407); details: protein: recombinant; tags: N-terminal GST; dsDNA, one strand shown
T6 sequence: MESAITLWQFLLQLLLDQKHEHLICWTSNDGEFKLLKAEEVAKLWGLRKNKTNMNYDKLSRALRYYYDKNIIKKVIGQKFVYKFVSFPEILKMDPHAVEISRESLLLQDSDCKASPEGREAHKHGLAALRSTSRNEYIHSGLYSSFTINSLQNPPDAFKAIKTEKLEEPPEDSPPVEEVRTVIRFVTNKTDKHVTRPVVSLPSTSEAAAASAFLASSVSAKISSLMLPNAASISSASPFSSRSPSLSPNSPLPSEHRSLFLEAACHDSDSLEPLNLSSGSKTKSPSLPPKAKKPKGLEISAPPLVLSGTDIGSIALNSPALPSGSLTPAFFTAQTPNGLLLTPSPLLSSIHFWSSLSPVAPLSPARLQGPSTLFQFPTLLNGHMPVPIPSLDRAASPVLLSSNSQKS
How it was run: as §1

FEV = biological target: T7, FEV (Homo sapiens, UniProt Q99581 1-238); details: protein: recombinant; tags: N-terminal GST; dsDNA, one strand shown
T7 sequence: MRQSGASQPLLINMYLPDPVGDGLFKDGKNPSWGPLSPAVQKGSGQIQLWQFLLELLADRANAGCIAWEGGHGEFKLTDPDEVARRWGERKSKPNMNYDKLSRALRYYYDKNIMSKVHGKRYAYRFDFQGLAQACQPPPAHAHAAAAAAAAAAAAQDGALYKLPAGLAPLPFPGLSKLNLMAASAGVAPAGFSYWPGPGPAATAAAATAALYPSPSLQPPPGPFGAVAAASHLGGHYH
How it was run: as §1

ETV5 = ETV5 (Homo sapiens, UniProt P41161 1-510); details: protein: recombinant; tags: N-terminal GST; dsDNA, one strand shown
How it was run: as §1

HSF1 = HSF1 (Homo sapiens, UniProt Q00613 1-529); details: protein: recombinant; tags: N-terminal GST; chain copies: 3; dsDNA, one strand shown
How it was run: as §1

SPIC = biological target: T8, SPIC (Homo sapiens, UniProt Q8N5J4 1-248); details: protein: recombinant; tags: N-terminal GST; dsDNA, one strand shown
T8 sequence: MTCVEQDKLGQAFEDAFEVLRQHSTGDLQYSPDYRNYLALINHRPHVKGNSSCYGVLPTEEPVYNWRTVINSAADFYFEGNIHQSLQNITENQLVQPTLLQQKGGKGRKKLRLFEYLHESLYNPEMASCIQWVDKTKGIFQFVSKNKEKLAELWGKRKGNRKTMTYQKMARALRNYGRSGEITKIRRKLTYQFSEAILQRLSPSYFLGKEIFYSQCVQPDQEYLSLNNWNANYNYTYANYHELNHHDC
How it was run: as §1

ELF4 = ELF4 (Homo sapiens, UniProt Q99607 1-663); details: protein: recombinant; tags: N-terminal GST; dsDNA, one strand shown
How it was run: as §1

ELK4 = biological target: T9, ELK4 (Homo sapiens, UniProt P28324-2 1-405); details: protein: recombinant; tags: N-terminal GST; dsDNA, one strand shown
T9 sequence: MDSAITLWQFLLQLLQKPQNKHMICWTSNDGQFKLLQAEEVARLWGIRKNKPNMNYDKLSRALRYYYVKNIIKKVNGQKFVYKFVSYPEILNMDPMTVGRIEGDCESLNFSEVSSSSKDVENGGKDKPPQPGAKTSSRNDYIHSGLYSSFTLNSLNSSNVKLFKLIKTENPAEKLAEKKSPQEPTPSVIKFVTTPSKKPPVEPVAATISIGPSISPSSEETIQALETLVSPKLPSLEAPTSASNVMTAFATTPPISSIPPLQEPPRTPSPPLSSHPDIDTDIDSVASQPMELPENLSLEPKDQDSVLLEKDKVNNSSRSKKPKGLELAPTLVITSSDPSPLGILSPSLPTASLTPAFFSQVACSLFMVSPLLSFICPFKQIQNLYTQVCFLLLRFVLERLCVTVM
How it was run: as §1

ETV2 = biological target: T10, ETV2 (Homo sapiens, UniProt O00321 1-342); details: protein: recombinant; tags: N-terminal GST; dsDNA, one strand shown
T10 sequence: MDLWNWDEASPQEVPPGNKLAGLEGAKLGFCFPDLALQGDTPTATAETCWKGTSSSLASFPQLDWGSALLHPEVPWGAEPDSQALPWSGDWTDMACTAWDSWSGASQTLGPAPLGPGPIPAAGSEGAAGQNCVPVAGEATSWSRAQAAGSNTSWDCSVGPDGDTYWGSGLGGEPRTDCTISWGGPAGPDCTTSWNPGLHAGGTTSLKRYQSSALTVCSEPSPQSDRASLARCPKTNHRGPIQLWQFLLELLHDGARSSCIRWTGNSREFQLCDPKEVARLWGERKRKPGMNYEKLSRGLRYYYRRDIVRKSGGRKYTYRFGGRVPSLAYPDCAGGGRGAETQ
How it was run: as §1

ELF3 = biological target: T11, ELF3 (Homo sapiens, UniProt P78545 1-371); details: protein: recombinant; tags: N-terminal GST; dsDNA, one strand shown
T11 sequence: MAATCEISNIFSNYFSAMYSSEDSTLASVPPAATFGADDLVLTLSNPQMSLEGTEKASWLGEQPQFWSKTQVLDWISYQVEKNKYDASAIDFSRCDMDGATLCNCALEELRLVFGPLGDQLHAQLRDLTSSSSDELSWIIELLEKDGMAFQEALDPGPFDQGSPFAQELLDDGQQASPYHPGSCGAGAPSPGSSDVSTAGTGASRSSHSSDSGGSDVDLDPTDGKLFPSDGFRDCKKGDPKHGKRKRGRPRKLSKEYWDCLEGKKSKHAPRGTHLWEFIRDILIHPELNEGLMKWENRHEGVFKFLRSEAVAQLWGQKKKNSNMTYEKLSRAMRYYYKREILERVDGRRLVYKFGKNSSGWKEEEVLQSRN
How it was run: as §1

CRX = CRX (Homo sapiens, UniProt O43186 1-299); details: protein: recombinant; tags: N-terminal GST; dsDNA, one strand shown
How it was run: as §1

ETV1 = ETV1 (Homo sapiens, UniProt P50549 1-477); details: protein: recombinant; tags: N-terminal GST; dsDNA, one strand shown
How it was run: as §1

Sequence of ETV1 (P50549 whole entry): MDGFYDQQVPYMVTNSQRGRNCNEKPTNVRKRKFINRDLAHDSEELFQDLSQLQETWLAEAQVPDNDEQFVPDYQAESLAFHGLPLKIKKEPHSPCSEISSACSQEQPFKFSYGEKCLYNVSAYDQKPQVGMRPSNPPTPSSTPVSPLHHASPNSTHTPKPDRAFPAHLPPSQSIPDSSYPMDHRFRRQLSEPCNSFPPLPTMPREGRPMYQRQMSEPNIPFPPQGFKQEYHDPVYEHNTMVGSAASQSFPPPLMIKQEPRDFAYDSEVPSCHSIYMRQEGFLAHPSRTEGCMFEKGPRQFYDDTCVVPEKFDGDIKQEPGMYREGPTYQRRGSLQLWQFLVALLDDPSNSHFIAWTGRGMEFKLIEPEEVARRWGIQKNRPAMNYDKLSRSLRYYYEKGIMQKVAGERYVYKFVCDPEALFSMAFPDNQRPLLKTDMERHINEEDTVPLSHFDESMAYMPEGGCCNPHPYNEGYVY
Sequence of ELF1 (P32519 whole entry): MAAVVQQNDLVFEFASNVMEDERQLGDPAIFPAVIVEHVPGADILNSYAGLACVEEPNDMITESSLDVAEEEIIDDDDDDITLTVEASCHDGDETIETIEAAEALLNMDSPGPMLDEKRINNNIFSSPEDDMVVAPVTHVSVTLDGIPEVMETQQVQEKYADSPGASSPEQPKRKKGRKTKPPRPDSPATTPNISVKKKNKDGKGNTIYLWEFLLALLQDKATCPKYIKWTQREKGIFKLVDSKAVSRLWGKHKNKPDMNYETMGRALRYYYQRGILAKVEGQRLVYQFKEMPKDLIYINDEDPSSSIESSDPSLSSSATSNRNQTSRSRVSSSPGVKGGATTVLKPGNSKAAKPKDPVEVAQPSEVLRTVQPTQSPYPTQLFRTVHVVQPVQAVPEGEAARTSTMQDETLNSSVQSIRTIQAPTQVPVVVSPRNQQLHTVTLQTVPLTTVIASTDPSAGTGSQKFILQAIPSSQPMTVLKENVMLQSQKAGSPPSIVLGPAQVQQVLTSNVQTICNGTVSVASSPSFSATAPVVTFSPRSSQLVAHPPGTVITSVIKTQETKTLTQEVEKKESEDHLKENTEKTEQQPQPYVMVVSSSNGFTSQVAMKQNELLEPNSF
Sequence of CRX (O43186 whole entry): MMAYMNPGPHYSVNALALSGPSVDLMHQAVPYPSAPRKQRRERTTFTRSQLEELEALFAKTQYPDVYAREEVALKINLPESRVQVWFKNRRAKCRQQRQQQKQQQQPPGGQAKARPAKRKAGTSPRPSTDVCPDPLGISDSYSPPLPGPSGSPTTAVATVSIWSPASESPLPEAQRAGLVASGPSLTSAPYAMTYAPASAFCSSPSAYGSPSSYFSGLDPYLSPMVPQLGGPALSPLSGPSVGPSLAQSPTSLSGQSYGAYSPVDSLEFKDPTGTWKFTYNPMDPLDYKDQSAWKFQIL
Sequence of SPIB (Q01892 whole entry): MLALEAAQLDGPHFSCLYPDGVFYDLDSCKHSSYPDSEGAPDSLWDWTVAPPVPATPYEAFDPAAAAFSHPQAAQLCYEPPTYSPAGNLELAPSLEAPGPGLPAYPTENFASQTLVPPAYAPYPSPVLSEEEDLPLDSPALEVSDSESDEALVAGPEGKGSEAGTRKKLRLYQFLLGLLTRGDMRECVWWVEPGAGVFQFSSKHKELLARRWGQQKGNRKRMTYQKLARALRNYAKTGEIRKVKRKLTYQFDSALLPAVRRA
Sequence of ELF4 (Q99607 whole entry): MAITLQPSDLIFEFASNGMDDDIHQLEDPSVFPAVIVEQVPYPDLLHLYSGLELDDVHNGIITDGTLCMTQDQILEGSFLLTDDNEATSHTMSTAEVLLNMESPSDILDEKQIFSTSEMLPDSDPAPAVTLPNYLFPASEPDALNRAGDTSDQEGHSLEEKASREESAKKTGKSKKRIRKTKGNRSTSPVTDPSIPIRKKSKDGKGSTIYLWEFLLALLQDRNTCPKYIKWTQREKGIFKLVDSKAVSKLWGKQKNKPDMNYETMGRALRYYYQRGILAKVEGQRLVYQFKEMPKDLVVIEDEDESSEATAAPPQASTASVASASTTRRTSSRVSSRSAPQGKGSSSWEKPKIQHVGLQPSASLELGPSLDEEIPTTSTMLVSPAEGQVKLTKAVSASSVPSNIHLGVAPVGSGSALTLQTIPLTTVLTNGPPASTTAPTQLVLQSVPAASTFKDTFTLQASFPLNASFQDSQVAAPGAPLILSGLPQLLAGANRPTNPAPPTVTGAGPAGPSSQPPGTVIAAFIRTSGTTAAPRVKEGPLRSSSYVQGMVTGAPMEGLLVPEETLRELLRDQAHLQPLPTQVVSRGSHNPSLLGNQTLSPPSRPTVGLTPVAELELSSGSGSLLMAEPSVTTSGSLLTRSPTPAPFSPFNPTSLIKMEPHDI
Sequence of HSF1 (Q00613 whole entry): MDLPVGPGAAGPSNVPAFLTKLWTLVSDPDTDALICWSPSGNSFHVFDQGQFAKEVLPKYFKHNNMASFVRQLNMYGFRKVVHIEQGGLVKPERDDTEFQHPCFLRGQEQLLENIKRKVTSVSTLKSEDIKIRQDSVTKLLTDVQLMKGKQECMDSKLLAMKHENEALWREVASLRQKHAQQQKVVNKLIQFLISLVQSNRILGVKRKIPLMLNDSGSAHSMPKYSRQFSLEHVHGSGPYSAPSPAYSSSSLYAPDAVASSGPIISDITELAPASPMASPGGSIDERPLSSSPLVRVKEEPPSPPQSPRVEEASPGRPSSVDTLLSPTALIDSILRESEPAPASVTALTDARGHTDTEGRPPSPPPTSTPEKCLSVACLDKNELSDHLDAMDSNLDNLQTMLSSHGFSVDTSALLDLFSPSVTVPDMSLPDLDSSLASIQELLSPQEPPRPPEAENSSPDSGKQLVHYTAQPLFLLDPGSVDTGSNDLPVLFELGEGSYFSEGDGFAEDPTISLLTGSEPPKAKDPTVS
Sequence of ETV5 (P41161 whole entry): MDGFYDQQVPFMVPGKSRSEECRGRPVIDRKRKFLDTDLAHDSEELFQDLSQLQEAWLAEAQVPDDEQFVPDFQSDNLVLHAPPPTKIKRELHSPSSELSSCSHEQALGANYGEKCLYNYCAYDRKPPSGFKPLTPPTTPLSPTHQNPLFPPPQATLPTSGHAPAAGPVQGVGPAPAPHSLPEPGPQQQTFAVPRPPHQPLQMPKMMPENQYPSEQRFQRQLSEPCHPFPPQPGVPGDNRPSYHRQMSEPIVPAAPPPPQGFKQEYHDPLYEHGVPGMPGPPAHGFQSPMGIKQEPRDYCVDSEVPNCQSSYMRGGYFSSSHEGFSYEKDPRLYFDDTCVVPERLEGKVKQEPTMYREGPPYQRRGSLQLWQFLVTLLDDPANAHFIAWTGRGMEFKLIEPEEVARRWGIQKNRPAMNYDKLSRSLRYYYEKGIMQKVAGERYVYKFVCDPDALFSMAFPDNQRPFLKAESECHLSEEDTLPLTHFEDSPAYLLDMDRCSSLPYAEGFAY

With GTTTCC the binding signal (FLI1) was 2.66 fold enrichment (6-mer frequency, TF over GST control), the binding signal (ELK1) was 2.9 fold enrichment (6-mer frequency, TF over GST control) and the binding signal (GABPA) was 2.56 fold enrichment (6-mer frequency, TF over GST control). For the same sequence, the binding signal (ERG) was 3.43 fold enrichment (6-mer frequency, TF over GST control), the binding signal (ELF1) was 2.58 fold enrichment (6-mer frequency, TF over GST control) and the binding signal (EHF) was 2.77 fold enrichment (6-mer frequency, TF over GST control). The binding signal (SPI1) was 2.67 fold enrichment (6-mer frequency, TF over GST control), the binding signal (SPIB) was 2.84 fold enrichment (6-mer frequency, TF over GST control) and the binding signal (ELK3) was 2.9 fold enrichment (6-mer frequency, TF over GST control). For the same sequence, the binding signal (FEV) was 3.32 fold enrichment (6-mer frequency, TF over GST control), the binding signal (ETV5) was 3.01 fold enrichment (6-mer frequency, TF over GST control) and the binding signal (HSF1) was 1.42 fold enrichment (6-mer frequency, TF over GST control). The binding signal (SPIC) was 2.6 fold enrichment (6-mer frequency, TF over GST control), the binding signal (ELF4) was 2.56 fold enrichment (6-mer frequency, TF over GST control) and the binding signal (ELK4) was 2.16 fold enrichment (6-mer frequency, TF over GST control). For the same sequence, the binding signal (ETV2) was 2.42 fold enrichment (6-mer frequency, TF over GST control), the binding signal (ELF3) was 2.55 fold enrichment (6-mer frequency, TF over GST control) and the binding signal (CRX) was 1.08 fold enrichment (6-mer frequency, TF over GST control). For the same sequence, the binding signal (ETV1) was 2.65 fold enrichment (6-mer frequency, TF over GST control).
